# According to the supplement of paper PMC10338343:
# ± gives the standard deviation.
# How the values were obtained:
# [1] = tested on: MILI (PIWIL2) piRISC loaded with piRNA #1 (26 nt); assay: pre-steady-state target cleavage rate (min^-1); guide: piRNA #1 5'p-UGAGGUAGUAGGUUGUAUAGUAUCCA; higher = faster piRNA-guided slicing of the target; settings: auxiliary factor: 500 nM mouse GTSF1;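 further: 1 nM active piRISC with 0.1 nM target library at 33 °C single turnover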
# In short: (§1)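 The pre-steady-state cleavage rate was derived from a burst-and-steady-state fit of Cleave-'n-Seq data. For these assays, 1 nM active affinity-purified piRISC loaded with a single synthetic guide was mixed with […] a transcribed, DNA-blocked target RNA library in HEPES–potassium acetate buffer at 33 °C, with or without 500 nM GTSF1 partner protein, for 0–8 or 0–960 min. Sequencing counts of uncleaved targets were normalised to depth and to weakly complementary targets, and k3 was capped at 0.0001 min^-1 after three trials were pooled.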
# [2] = tested on: EfPiwi piRISC loaded with piRNA #1 (26 nt); assay: pre-steady-state target cleavage rate (min^-1); auxiliary factor: 500 nM Ephydatia muelleri Gtsf1; guide: piRNA #1 5'p-UGAGGUAGUAGGUUGUAUAGUAUCCA; MIWI and MILI are mouse PIWI proteins and EfPiwi is from a freshwater sponge; tags in brackets are library labels; higher = faster piRNA-guided slicing of the target
# In short: as §1
Sequence,pre-steady-state target cleavage rate [1],pre-steady-state target cleavage rate [2]
GGAGAGGAUACUAUACAUCCUUCUACCUCA,0.0216 ± 0.0041,0.00362 ± 0.0026
GGAGACCAUGCUAUACAACCUACUACCUCA,0.145 ± 0.023,0.00746 ± 0.0043
GGAGACGAUACAAUACAACCAACUACCUCA,0.0105 ± 0.0027,0.0037 ± 0.0029
